# Where “and” joins values, the source holds several entries; their conditions need not be identical. Equal values may be shown once. Inconclusive results are not listed. Where a structure was tested more than once in an assay, its records may differ in their call. Calls of active or inactive are those of the source. The call rests on the fitted dose curve; in most records, active means well fitted inhibition curve with a large enough effect in the repeat runs; inconclusive means weak or mixed curves; inactive means no such curve, though single readings can be large or run the other way.
# Molecular target: Cytochrome P450 2C9 (Homo sapiens) (UniProt P11712)
# Assay: Cytochrome P450 family 2 subfamily C member 9 (CYP2C9) small molecule antagonists: luciferase biochemical (cell-free) qHTS assay (AID 1645842); further: nearly all actives have a fitted effect of over 55% in size
# Settings: P450-Glo CYP2C9 enzyme assay, luciferin luminescence; series mostly up to 57.4 µM; activity change, negative = inhibition: at the top concentration
# Procedure, shortened: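 Luminescence, after 20 min with luciferin detection reagent, reflected CYP2C9 turnover during a 1 h NADPH-driven reaction at 37C. Enzyme-substrate mix contained 0.4% bovine serum albumin and was preincubated with compound 10 min at room temperature.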
# On the % scale 0 is the no-effect control and ±100 the full control effect; potency means the concentration at half of the fitted maximal effect.
# Sequence of Cytochrome P450 2C9 (Homo sapiens) (P11712 whole entry, looked up): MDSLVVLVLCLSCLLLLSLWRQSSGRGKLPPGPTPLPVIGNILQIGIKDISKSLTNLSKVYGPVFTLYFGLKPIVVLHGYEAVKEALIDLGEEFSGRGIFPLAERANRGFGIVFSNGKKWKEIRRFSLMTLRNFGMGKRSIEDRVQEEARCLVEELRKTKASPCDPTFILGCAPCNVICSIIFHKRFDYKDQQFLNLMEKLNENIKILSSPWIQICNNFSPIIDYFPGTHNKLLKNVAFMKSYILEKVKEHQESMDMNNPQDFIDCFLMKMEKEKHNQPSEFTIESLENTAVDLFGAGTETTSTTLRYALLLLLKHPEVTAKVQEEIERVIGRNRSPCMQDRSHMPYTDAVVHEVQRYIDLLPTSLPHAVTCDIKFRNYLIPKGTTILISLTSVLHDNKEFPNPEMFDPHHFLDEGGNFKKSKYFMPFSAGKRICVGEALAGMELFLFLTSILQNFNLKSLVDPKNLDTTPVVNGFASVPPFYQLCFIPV
SMILES,"activity change, negative = inhibition",Potency
COCCCNCC1COc2ccccc2O1 (stereo not drawn),1.88% (inactive),
CCCCC(C)(O)C/C=C/[C@H]1[C@H](O)CC(=O)[C@@H]1CCCCCCC(=O)OC (stereo partly drawn),,2.68 µM (active)
Cc1cc(N2CCCCC2)nc2ccccc12,34.4% (inactive),
c1ccc(C(OC2CCN(CCCc3nn[nH]n3)CC2)c2ccccc2)cc1,-3% (inactive),
Cc1nn(C)c(COc2ccc(N3CCN(S(=O)(=O)N(C)C)CC3)cc2)c1-c1cccc2c(CCCOc3cccc4ccccc34)c(C(=O)O)n(CCN3CCOCC3)c12,,13.5 µM (active)
CC[C@@H](c1ccc(F)c(F)c1)n1c(C(=O)OC)c(-c2ccno2)[nH]c1=S,,0.756 µM (active)
COC(=O)CCC(=O)CN,14.2% (inactive),
COc1ccc2cc(OCC3(C(=O)O)CN(C(=O)c4ccc(F)cc4)C3)ccc2c1,,16.9 µM (active)
CCCCN(CCCC)C(=O)CN1C[C@H](c2ccc3c(c2)OCO3)[C@@H](C(=O)O)[C@@H]1c1ccc(OC)cc1,,21.3 µM (active)
O=C(O)c1cc(=O)c2c3nc4ccccc4oc-3cc(=O)c2[nH]1,,26.8 µM (active)
O=C(c1ccc(C#Cc2cccc(F)c2)cn1)N1CC2CC2C1 (stereo not drawn),,23.9 µM (active)
O=C(O)c1n[nH]c2c1C[C@H]1C[C@@H]21,-1.24% (inactive),
O=C1C[C@@H](c2ccc(O)cc2)Oc2cc(O)ccc21,,12 µM (active)
O=S(=O)(NC1CCNCC1)c1cc(S(=O)(=O)c2ccccc2)ccc1C(F)(F)F,-22.1% (inactive),
O=C(O)CCC(=O)C(=O)O,-14.5% (inactive),
O=C1CC(c2ccc([N+](=O)[O-])cc2)=NN1c1ccccc1,,13.5 µM (active)
O=C(NCC(=O)N1CC[C@H](NC2CCC(O)(c3ccc(-c4ncccn4)cn3)CC2)C1)c1cccc(C(F)(F)F)c1 (stereo partly drawn),-13.4% (inactive),

SMILES,"activity change, negative = inhibition",Potency
CNC1CCN(C(Cc2cccc(-c3ccncc3)c2)C(=O)c2sc3c(F)ccc(F)c3c2Cl)CC1 (stereo not drawn),,10.7 µM (active)
COc1cccc2c1CCC[C@H]2CN(C)CCc1ccc2ccoc2c1,,0.425 µM (active)
COc1c(C)c(C(=O)c2ccc(N)c(C(=O)O)c2)n2ccccc12,,12 µM (active) and 10.7 µM (active)
OCC(S)CS (stereo not drawn),,2.68 µM (active)
Cc1c(C)c2c(c(C)c1O)CC[C@@](C)(CCC[C@H](C)CCC[C@H](C)CCCC(C)C)O2,1.39% (inactive),
CCOc1ccc(C(Nc2ccccn2)c2ccc3ccc(C)nc3c2O)cc1C (stereo not drawn),,4.77 µM (active)
Clc1cc(Cl)c(OCC#CI)cc1Cl,,6.01 µM (active)
O=C(C1CC1)N1CC[C@@H](Cc2n[nH]c(=O)n2-c2ccc(-c3ccc4occc4c3)cc2)C1,,6.74 µM (active)
Nc1nc(N)c2nc(CNc3ccc(C(=O)N[C@@H](CCC(=O)O)C(=O)O)cc3)cnc2n1,-17.4% (inactive),
CNc1nc(Nc2cnn([C@H]3CCN(C4COC4)C[C@@H]3F)c2Cl)ncc1C(F)(F)F,,2.68 µM (active)
O=C(Nc1ccc(Br)cc1)c1cc(Br)c(Br)s1,,21.3 µM (active)
C[C@@H]1[C@H](O)[C@@H](C)/C=C/C=C\C=C\C=C\C=C\C=C\C=C\[C@H](O[C@@H]2O[C@H](C)[C@@H](O)[C@H](N)[C@@H]2O)C[C@@H]2O[C@](O)(C[C@@H](O)C[C@@H](O)[C@H](O)CC[C@@H](O)C[C@@H](O)CC(=O)O[C@H]1C)C[C@H](O)[C@H]2C(=O)O (stereo in doubt),-18.2% (inactive),
COC(=O)[C@H](CC1C=NC=N1)NCC12CC3CC(CC(C3)C1)C2 (stereo partly drawn),-5.71% (inactive),
FC(F)(F)c1cc(C(F)(F)F)c2ccc3nc(-c4nnco4)cn3c2n1,2.62% (inactive),
N[C@@H](CC(=O)N1CCn2c(nnc2C(F)(F)F)C1)Cc1[nH]nc2c(F)c(F)ccc12,-16% (inactive),
N#Cc1ccc2[nH]c(O)c(-c3ccc(CN4CCOCC4)cn3)c2c1,,inactive and 16.9 µM (active)

# Source: PubChem BioAssay (NCATS)
